# Records with an inconclusive call do not appear. Active and inactive are the calls of the source.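 The calls were made as follows, unless noted: active = normalized viability below 100% at a tested concentration; inactive = the rest.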
# Key:
# [1] = growth inhibition of DIPG glioma cells, dose response, cell-based, SU-DIPG-XVII, MIPE5.0, CellTiter-Glo, qHTS (AID 1347060; cut-off not given, nearly all actives have AC50 up to about 26 µM;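 as to AC50: cells exposed to compound for 48 hours before viability readout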); details: SU-DIPG-XVII viability, CellTiter-Glo ATP luminescence
# [2] = growth inhibition of DIPG glioma cells, dose response, cell-based, SU-DIPG-XIII, MIPE4.0, CellTiter-Glo, qHTS (AID 1347061; cut-off not given, nearly all actives have AC50 up to about 37 µM;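 also: cells exposed to compound for 48 hours before readout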); details: SU-DIPG-XIII viability, CellTiter-Glo ATP luminescence
# [3] = growth inhibition of DIPG glioma cells, dose response, cell-based, JHH-DIPG-1, MIPE4.0, CellTiter-Glo, qHTS (AID 1347062; cut-off not given, nearly all actives have AC50 up to about 27 µM;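 as to AC50: cells exposed to compound for two days before readout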); details: JHH-DIPG-1 viability, CellTiter-Glo ATP luminescence
# [4] = growth inhibition of DIPG glioma cells, dose response, cell-based, SU-DIPG-IV, MIPE4.0, CellTiter-Glo, qHTS (AID 1347063; cut-off not given, nearly all actives have AC50 up to about 30 µM;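 also: compound exposure lasted 48 hours before the viability readout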); details: SU-DIPG-IV viability, CellTiter-Glo ATP luminescence
# [5] = growth inhibition of DIPG glioma cells, dose response, cell-based, SU-DIPG-XIII, MIPE5.0, CellTiter-Glo, qHTS (AID 1347064; cut-off not given, nearly all actives have AC50 up to about 23 µM;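 as to AC50: cells exposed to compound for 48 hours before the viability read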); details: SU-DIPG-XIII viability, CellTiter-Glo ATP luminescence
# [6] = viability loss in pontine glioma line – cell-based, SU-DIPG-XXV, MIPE5.0, CellTiter-Glo, qHTS, dose response (AID 1347065; cut-off not given, nearly all actives have AC50 up to about 26 µM;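 also: cells exposed to compound for 48 hours before ATP readout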); details: CellTiter-Glo ATP luminescence
# [7] = SU-DIPG-VI glioma cell viability, MIPE4.0 library, CellTiter-Glo luminescence, qHTS (AID 1347066; cut-off not given, nearly all actives have AC50 up to about 30 µM;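 also: cells exposed to compound for 48 hours before readout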); details: CellTiter-Glo ATP luminescence
# [8] = JHH-DIPG-1 glioma cell viability, MIPE5.0 library, CellTiter-Glo luminescence, qHTS (AID 1347067; cut-off not given, nearly all actives have AC50 up to about 26 µM;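 also: cells exposed to compound for 48 hours before readout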); details: JHH-DIPG-1 glioma viability, CellTiter-Glo ATP luminescence
# [9] = SU-DIPG-XXV glioma cell viability, MIPE5.0 library, qHTS (AID 1347068; cut-off not given, nearly all actives have IC50 up to about 30 µM;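 as to IC50: cells exposed to compound for 48 hours before viability readout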)
# [10] = sensitizers of A549 cells to miR-34 induction, primary screen, imaging, A549 dox-inducible miR-34, nuclei and caspase counts (AID 1347080;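 active = compounds whose cell count with miR-34 switched on is under 0.7 times the count with it off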); details: A549 miR-34 inducible, Hoechst nuclei count, 48 h
# [11] = modifiers of HSF1 nuclear foci, imaging, Selleck Cancer Library (AID 1347162; in the data active = plate-normalised HSF1 focus index below about 0.46); details: human cells, at 10 µM; SSMD: measured here: HSF1 foci SSMD mean; cell count: measured here: cell number; plate-normalised HSF1 focus index: stronger effect = lower value
# [12] = survival rescue of mitochondrial mutant cells in low glucose, primary screen, MELAS cybrids, Rieske KO mouse fibroblasts, CellTiter-Glo (AID 1508586;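 active = mean z-score across replicates of 1.96 or higher in either the MELAS or the Rieske mutant cell line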;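 also: z relative to plate mean and SD of compound and empty wells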)
# [13] = ovarian cancer cell viability with rucaparib, profiling panel, oncology-focused library, rucaparib conditional (AID 1508598); details: patient-derived ovarian cancer cells, CellTiter-Glo viability, 144 h, stronger effect = lower value
smiles,measurement,setting,value
CC(C)(C)c1cc(C(=O)O)c(NC(=O)Nc2ccc3[nH]ncc3c2)s1,outcome,[1],inactive
same,outcome,[2],inactive
same,outcome,[3],inactive
same,outcome,[4],inactive
same,outcome,[5],inactive
same,outcome,[6],inactive
same,outcome,[7],inactive
same,outcome,[8],inactive
same,outcome,[9],inactive
CCC(C(=O)O)C1CCC(C)C(C(C)C(O)C(C)C(=O)C(CC)C2OC3(C=CC(O)[C@@]4(CC[C@](C)(C5CC[C@@](O)(CC)C(C)O5)O4)O3)C(C)CC2C)O1 (some centres not stated),AC50,[1],2350 nM (active)
same,AC50,[2],935 nM (active)
same,AC50,[3],3320 nM (active)
same,AC50,[4],1660 nM (active)
same,AC50,[5],3320 nM (active)
same,AC50,[6],833 nM (active)
same,AC50,[7],1870 nM (active)
same,AC50,[8],934 nM (active)
same,IC50,[9],2350 nM (active)
Cn1cc(-c2ccc3nnc(Sc4ccc5ncccc5c4)n3n2)cn1,outcome,[1],inactive
same,outcome,[2],inactive
same,outcome,[3],inactive
same,outcome,[4],inactive
same,outcome,[5],inactive
same,outcome,[6],inactive
same,outcome,[7],inactive
same,outcome,[8],inactive
same,outcome,[9],inactive
same,fold change,"[10]; stronger effect = lower value, cell number ratio, induced over uninduced",0.884 (inactive)
same,fold change,[10]; measured here: relative caspase fold change +Dox/-Dox,0.78
same,cell count,"[10]; measured here: total cells with miR-34 induction, stronger effect = lower value",7210
same,cell count,[10]; measured here: total cells without miR-34 induction,8160
same,SSMD,[11],1.79
same,cell count,[11],7530
same,plate-normalised HSF1 focus index,[11],1.11 (inactive)
same,z-score,"[12]; MELAS cybrid survival, CellTiter-Glo 48 h, stronger effect = higher value",-0.396 (inactive)
same,z-score,"[12]; Rieske KO mouse fibroblast survival, CellTiter-Glo 72 h",0.75
same,viability,"[13]; at 0.000305 µM, OCI-C5x cells, with rucaparib 10 µM, 100% = cells with rucaparib alone",127% (inactive)
same,viability,"[13]; at 0.000305 µM, OCI-C5x cells, without rucaparib",127% (inactive)
same,viability,"[13]; at 0.000305 µM, OCI-P5x cells, with rucaparib 20 µM, 100% = cells with rucaparib alone",97.6% (active)
same,viability,"[13]; at 0.000305 µM, OCI-P5x cells, without rucaparib",94.3% (active)
same,viability,"[13]; at 0.00122 µM, OCI-C5x cells, with rucaparib 10 µM, 100% = cells with rucaparib alone",135% (inactive)
same,viability,"[13]; at 0.00122 µM, OCI-C5x cells, without rucaparib",125% (inactive)
same,viability,"[13]; at 0.00122 µM, OCI-P5x cells, with rucaparib 20 µM, 100% = cells with rucaparib alone",111% (inactive)
same,viability,"[13]; at 0.00122 µM, OCI-P5x cells, without rucaparib",98.6% (active)
same,viability,"[13]; at 0.00488 µM, OCI-C5x cells, with rucaparib 10 µM, 100% = cells with rucaparib alone",132% (inactive)
same,viability,"[13]; at 0.00488 µM, OCI-C5x cells, without rucaparib",125% (inactive)
same,viability,"[13]; at 0.00488 µM, OCI-P5x cells, with rucaparib 20 µM, 100% = cells with rucaparib alone",112% (inactive)
same,viability,"[13]; at 0.00488 µM, OCI-P5x cells, without rucaparib",102% (inactive)
same,viability,"[13]; at 0.0195 µM, OCI-C5x cells, with rucaparib 10 µM, 100% = cells with rucaparib alone",126% (inactive)
same,viability,"[13]; at 0.0195 µM, OCI-C5x cells, without rucaparib",122% (inactive)
same,viability,"[13]; at 0.0195 µM, OCI-P5x cells, with rucaparib 20 µM, 100% = cells with rucaparib alone",110% (inactive)
same,viability,"[13]; at 0.0195 µM, OCI-P5x cells, without rucaparib",103% (inactive)
same,viability,"[13]; at 0.0781 µM, OCI-C5x cells, with rucaparib 10 µM, 100% = cells with rucaparib alone",120% (inactive)
same,viability,"[13]; at 0.0781 µM, OCI-C5x cells, without rucaparib",124% (inactive)
same,viability,"[13]; at 0.0781 µM, OCI-P5x cells, with rucaparib 20 µM, 100% = cells with rucaparib alone",103% (inactive)
same,viability,"[13]; at 0.0781 µM, OCI-P5x cells, without rucaparib",110% (inactive)
same,viability,"[13]; at 0.313 µM, OCI-C5x cells, with rucaparib 10 µM, 100% = cells with rucaparib alone",126% (inactive)
same,viability,"[13]; at 0.313 µM, OCI-C5x cells, without rucaparib",123% (inactive)
same,viability,"[13]; at 0.313 µM, OCI-P5x cells, with rucaparib 20 µM, 100% = cells with rucaparib alone",107% (inactive)
same,viability,"[13]; at 0.313 µM, OCI-P5x cells, without rucaparib",106% (inactive)
same,viability,"[13]; at 1.25 µM, OCI-C5x cells, with rucaparib 10 µM, 100% = cells with rucaparib alone",131% (inactive)
same,viability,"[13]; at 1.25 µM, OCI-C5x cells, without rucaparib",124% (inactive)
same,viability,"[13]; at 1.25 µM, OCI-P5x cells, with rucaparib 20 µM, 100% = cells with rucaparib alone",105% (inactive)
same,viability,"[13]; at 1.25 µM, OCI-P5x cells, without rucaparib",104% (inactive)
same,viability,"[13]; at 5 µM, OCI-C5x cells, with rucaparib 10 µM, 100% = cells with rucaparib alone",157% (inactive)
same,viability,"[13]; at 5 µM, OCI-C5x cells, without rucaparib",114% (inactive)
same,viability,"[13]; at 5 µM, OCI-P5x cells, with rucaparib 20 µM, 100% = cells with rucaparib alone",91.5% (active)
same,viability,"[13]; at 5 µM, OCI-P5x cells, without rucaparib",100% (inactive)
CC(=O)NCC(=O)N1[C@@H]2CC[C@H]1c1ccc(Nc3ncc(C(F)(F)F)c(NC4CCC4)n3)cc12,AC50,[1],417 nM (active)
same,AC50,[2],1660 nM (active)
same,AC50,[3],5900 nM (active)
same,AC50,[4],1870 nM (active)
same,AC50,[5],661 nM (active)
same,AC50,[6],186 nM (active)
same,AC50,[7],2640 nM (active)
same,AC50,[8],1860 nM (active)
same,IC50,[9],833 nM (active)

# Source: PubChem BioAssay
